Measured values from PubChem BioAssay AID1863 (Southern Research Specialized Biocontainment Screening …, 2009).
The campaign covered roughly 300,000 compounds. About 480 (0.16%) were called active.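 The calls were made as follows: active = inhibition over 29.93%, a cutoff 3 SD above the screen mean, later confirmed by dose response; inconclusive = inhibition over 29.93% but no dose response follow-up; inactive = inhibition at most 29.93% or unconfirmed.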 Only a sample is shown. Results with a measured potency or affinity are listed apart.

experiment: inhibitors of PhoP regulon expression, primary screen, Salmonella Typhimurium, GFP reporter (AID 1863);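 also: 0% = low Mg2+ inducing control and 100% = high Mg2+ repressing control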; conditions: S. Typhimurium PhoP-regulated promoter GFP reporter, 4 h; at 50 µM; active compounds read high

inhibition, inactive:
CC(C)C[C@H](NC(=O)c1[nH]cnc1C(=O)N[C@H](C)c1ccccc1)C(=O)OC(C)(C)C -2.19%
CCCCCCCCOC(=O)C[N+](C)(C)C/C=C(/C)Cl 2.02%
CCCCCCCCCCCCOC(=O)C[N+](C)(C)C 0.96%
Cc1cc(C(=O)NCCN2CCOCC2)ccc1[N+](=O)[O-] -2.2%
Nc1nc(-c2ccccn2)nc(N)c1Cc1ccc(Cl)cc1Cl 3.01%
Cc1nc(N)c(Cc2ccccc2F)c(N)n1 2.15%
COc1ccc(C(=O)NCC(=O)N2CCN(c3ccccc3)CC2)cc1 -3.55%
COCc1c(C(=O)N/N=C/c2ccc(C)o2)nnn1-c1nonc1N 4.95%
COc1cccc(CC(=O)Nc2nc(-c3cccnc3)cs2)c1 -6.4%
Cc1ccc(N2C(=O)CC(NNc3nc4ccccc4s3)C2=O)cc1 (stereo not given) 7.17%
Cc1ccc(Nc2cc(C)nn2-c2nc(C)cc(C)n2)cc1 14.5%
Cc1cc(=O)[nH]c(-n2nc(C)cc2C)n1 -11.6%
Cc1ccc(S(=O)(=O)N2CCN(Cc3ccccc3)CC2)cc1 -4.43%
Cc1cc(C)c2ccc(C(=O)O)nc2c1O -7.66%
Cc1cc(C)c2ccc(NN)nc2c1O 0%
CCn1c(C)nnc1SCC(=O)Nc1ccc(N2CCOCC2)cc1 10%
O=C(COc1ccccc1[N+](=O)[O-])N1CCC(Cc2ccccc2)CC1 4.09%
Cc1nnc(N/N=C/c2c[nH]c3ccccc23)[nH]c1=O 7.38%
Cc1nnc(N/N=C/C(C)c2ccccc2)[nH]c1=O (stereo not given) -2.09%
S=C(Nc1ccccc1Cl)N(Cc1ccccc1)Cc1cccnc1 4.33%
O=C(CSc1ccc(-c2ccccn2)nn1)N1CCc2ccccc21 -3.41%
Cc1ccc(-c2csc(NC(=O)C[n+]3cc(-c4ccccc4)n4c3CCC4)n2)cc1 -8.54%
O=C(C[n+]1cc(-c2ccc(F)cc2)n2c1CCC2)Nc1nc(-c2ccc(F)cc2)cs1 20.4%
Cc1ccc(-c2c[n+](CC(=O)Nc3nc(-c4ccccc4)cs3)c3n2CCC3)cc1 -7.93%
O=C(C[n+]1cc(-c2ccccc2)n2c1CCC2)Nc1nc(-c2ccc(F)cc2)cs1 11.3%
Cc1ccc(NC(=O)C[n+]2cc(-c3ccc(C)cc3)n3c2CCC3)cc1 -9.5%
Cc1ccc(NC(=O)C[n+]2cc(-c3ccccc3)n3c2CCC3)cc1 -4.1%
O=C(c1cc2ccc([N+](=O)[O-])cc2oc1=O)N1CCOCC1 -3.48%
O=C(COc1ccc(S(=O)(=O)N2CCCCC2)cc1)Nc1ccccc1F -6.38%
O=C(c1ccc(N2CCN(C3CC(=O)N(Cc4cccs4)C3=O)CC2)cc1)c1cccnc1 (stereo not given) 4.02%
O=C(O)c1ccn2c(C(=O)c3ccccc3)c(-c3ccccc3)cc2c1 -13.9%
CCn1cc(C(=O)NCC2CCCO2)c(=O)c2cc(F)c(N3CCN(C)CC3)cc21 (stereo not given) 0.68%
Cc1cc(C)c(NC(=O)c2cc(S(=O)(=O)N3CCOCC3)ccc2F)c(C)c1 -1.33%
CCOc1ccc(C(=O)Nc2ccc(N3CCN(C)CC3)cc2)cc1 -7.33%
C[C@H]1COc2c(N3CCN(C)CC3)c(F)cc3c(=O)c(C(=O)O)cn1c23 -9.45%
CCOc1ccc(C(=O)Nc2ccc(S(=O)(=O)N3CCN(C)CC3)cc2)cc1 8.02%
CN1CCN(c2c(F)cc3c(=O)c(C(=O)O)cn(CCF)c3c2F)CC1 -2.24%
C[C@H]1COc2c(C3(N)CC3)c(F)cc3c(=O)c(C(=O)O)cn1c23 -7.84%
Cc1cc(C)n(CC(=O)N2c3ccccc3Sc3ccc(C(F)(F)F)cc32)n1 -5.1%
Cc1cc[n+](-c2[nH]c(=O)sc2/C=N/N=C(\[O-])CCn2c3ccccc3c3ccccc32)cc1 1.47%
Cn1c(=O)oc2cc(S(=O)(=O)NCCC(=O)N3CCc4ccccc4C3)ccc21 -8.83%
COc1ccc(C(CNS(=O)(=O)c2ccc(F)cc2)N2CCN(C)CC2)cc1 (stereo not given) 3.53%
NC(=O)COC(=O)C12CC3CC(CC(O)(C3)C1)C2 17.4%
CCOc1ccc(C(C)=O)cc1CSc1nc(C)cc(C)n1 4.1%
CC(=O)c1cccc(NC(=O)NC2CCCCC2)c1 -2.42%
COCCn1c(-c2ccc(Cl)cc2)cnc1SCC(=O)NCCc1ccc(OC)c(OC)c1 12.7%
C=COCCn1c(-c2nonc2N)nc2ccccc21 18.4%
CC(C)CCOC(=O)C[N+](C)(C)CCOC1CC2CCC1(C)C2(C)C (stereo not given) -2.94%
CCCCOC(=O)C[N+](C)(C)CCOC1CC2CCC1(C)C2(C)C (stereo not given) -9.77%
CCOC(=O)C[N+](C)(C)CCOC1CC2CCC1(C)C2(C)C (stereo not given) 6.45%
CCCOC(=O)C[N+](C)(C)CCOC1CC2CCC1(C)C2(C)C (stereo not given) -23.2%
CC(C)CCNC(=O)C1(c2cccs2)CCOCC1 -3.36%
O=C(NCc1ccccn1)Nc1cccc(Cl)c1Cl 7.04%
O=C1C=C(O)c2cccc(O)c2C1=O 4.81%
O=C1C=C(O)c2c(O)cccc2C1=O 5.73%
CC(=O)c1cccc(NC(=O)CCc2nnc3ccc(N4CCOCC4)nn23)c1 9.13%
Cc1ccc(-c2csc3nc4c5ccccc5c(NCCCN5CCOCC5)nn4c(=O)c23)cc1 2.89%
O=c1c2ccccc2nc2c3ccccc3c(NCCN3CCOCC3)nn12 -8.49%
COc1cccc(/C=N/NC(=O)c2ccc(CN3c4cccc5cccc(c45)S3(=O)=O)cc2)c1 -6.43%
OC(CNCCc1ccc(Cl)cc1)COc1ccc2ccccc2c1 (stereo not given) 7.14%
Cc1cc(OCC(O)CNC(C)(C)C)ccc1Cl (stereo not given) -6.41%
Cc1nc(N)nc(N/N=C/c2ccccc2)n1 -5.41%
COCC(C)NS(=O)(=O)c1ccccc1 (stereo not given) -1.07%
CC(=O)c1cccc(NC(=O)c2sc3nc4n(c(=O)c3c2C)CCCCC4)c1 11.4%
NC(=S)N/N=C/c1c(O)ccc2ccccc12 -8.26%
O=C(CN1CCCc2ccccc21)N/N=C/c1c(O)ccc2ccccc12 41.7%
Oc1ccc2ccccc2c1/C=N/Nc1ccccc1 -2.22%
O=C(CN1CCOCC1)N/N=C/c1c(O)ccc2ccccc12 3.4%
CCc1nccn1CCC(=O)N1CCCC(N2CCN(c3cccc(Cl)c3)CC2)C1 (stereo not given) -2.69%
CN1CCCN(C(=O)c2cccc3ccccc23)CC1 -0.73%
O=C1CC(C(=O)N2CCN(c3ccc(F)cc3)CC2)CN1CCc1ccccc1 (stereo not given) 5.66%
CCCN(CC(=O)Nc1ccccc1C)C(=O)COc1ccc2c(c1)CCC2 -2.3%
CN1CCCN(C(=O)c2c(F)cccc2Cl)CC1 -6.36%
CCCS(=O)(=O)N1CCN(C(=O)COc2ccccc2)CC1 1.1%
O=C(C[n+]1cc(-c2ccccc2)n2c1CCC2)Nc1nc(-c2ccccc2)cs1 2.36%
Cn1c(NC(=O)C[n+]2cc(-c3ccc(F)cc3)n3c2CCC3)cc(=O)n(C)c1=O 4.11%
O=C(C[n+]1cc(-c2ccc(Cl)cc2)n2c1CCC2)N1c2ccccc2Sc2ccccc21 17.8%
O=C(C[n+]1cc(-c2ccccc2)n2c1CCC2)N1c2ccccc2Sc2ccccc21 9.1%
O=C(C[n+]1cc(-c2ccc(F)cc2)n2c1CCC2)Nc1nc(-c2ccccc2)cs1 14.9%
Cn1c(NC(=O)C[n+]2cc(-c3ccc(Cl)cc3)n3c2CCC3)cc(=O)n(C)c1=O 4.64%
CC1CCc2c(nc3ncnn3c2N2CC(C)OC(C)C2)C1 (stereo not given) -10.6%
Cc1ccc(S(=O)(=O)CCC(=O)Oc2ccc(-c3nnco3)cc2)cc1 -2.63%
COc1cccc(CN2CCN(Cc3cc(OC)c(OC)cc3OC)CC2)c1 -6.37%
O=C(N/N=C/c1ccccc1O)c1cccc2ccccc12 7.21%
COc1ccc2cc(C(=O)N/N=C/c3sc4ccccc4c3O)ccc2c1 9.41%
O=C(N/N=C/c1ccccc1F)c1cccc2ccccc12 -1.58%
COc1ccc(C(=O)N/N=C/c2c[nH]c3ccccc23)cc1 4.37%
CCC(=O)N1CCc2cc(Br)cc(S(=O)(=O)CCC(=O)NCCOC)c21 1.63%
COC(=O)[C@@H](NC(=O)Nc1ccc(OC(F)(F)F)cc1)C(C)C -9.58%
O=C1CC(c2ccccc2Cl)Cc2c1cnn2-c1nc2ccccc2s1 (stereo not given) -5.22%
Cc1nn(C)c(C)c1CN(C)C(=O)CCCC(=O)O -3.44%
CCOc1ccccc1-c1ccc(C(=O)NCc2ccccc2)o1 -2.75%
Cc1c(Cl)cccc1NC(=O)CNC(=O)c1ccc(F)cc1 -6.63%
O=C1C(=O)N(CCO)C(c2cccc(F)c2)/C1=C(\O)c1ccc(Cl)cc1 (stereo not given) 0.663%
O=C(COC(=O)CCCN1C(=O)c2cccc3cccc(c23)C1=O)Nc1cccc(Br)c1 5.32%
